Abs 340nm: absorbance at 340 nm; compound absorbance at 340 nm, fold over control; fold change at 10 µM; 65,000 tested, under 10 active;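 active means at 10 µM dose, initial 340 nm absorbance at least 2 fold that of control wells; inactive means change under 2 fold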;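 further: initial absorbance extrapolated from kinetic A340 decline of NADH oxidation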
NADH coupling: inhibitors of enzymes used to reach an NAD/NADH endpoint. IC50, µM (titrated, usually from 10 µM), inactives show at the top dose inhibition. 0.02% of 65,000 active. coupled PK/LDH NADH assays, four targets;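 active means single-dose screening hits from any of four coupled enzyme assays that gave an IC50 when retested across doses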;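 further: the DPM-DC format reads NADH fluorescence rather than 340 nm absorbance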
Autofluor 339: intrinsic fluorescence of library compounds, ex339/em460 – biochemical, MLSMR library, data from DPM-DC assay, artefact control, profiling panel; fluorescence fold increase at 10 µM; 5.5% of 65,000 active; compound autofluorescence, ex339/em460 nm, NADH buffer; hits give high values; 1 = no-compound wells, NADH background;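 active means at 10 µM, mean starting fluorescence two-fold or more over control wells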;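 further: signal is the first read of a kinetic run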
DPM-DC inhibit: S. pneumoniae DPM-DC inhibition; purified DPM-DC, PK/LDH coupled NADH fluorescence; calls only at 10 µM; 0.49% of 65,000 active; AID 556;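 active means the 320 compounds with the highest percent inhibition in the single-dose primary screen, excluding strongly autofluorescent ones, cut at about 32% in these data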;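 further: kinetic rate of NADH fluorescence loss reporting ADP formed by the decarboxylase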
Spn MK inh: inhibitors of Streptococcus pneumoniae mevalonate kinase. purified MK, PK/LDH-coupled NADH absorbance 340 nm. inhibition, % at 10 µM. 0.48% of 65,000 active. AID 555;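 active means ranked among the strongest by inhibition in the single 10 µM screen, a fixed top-ranked set picked for dose follow-up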
PMK inhibit: blocks S. pneumoniae phosphomevalonate kinase. 0.49% of 65,000 active. purified PMK, PK/LDH-coupled NADH absorbance 340 nm. inhibition, % at 10 µM. AID 539;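 active means top-ranked compounds by inhibition in the single 10 µM screen, taking a fixed number of the strongest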;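 further: 0% = full reaction with DMSO carrier and 100% = background rate without enzyme reaction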
Active calls of the source: *; i = inactive; ? = inconclusive; nt = not tested or not shown; + = active, no number. A selection: hits, their analogues and other compounds. The true share with any hit is near 6.3%.

SMILES	Abs 340nm	NADH coupling	Autofluor 339	DPM-DC inhibit	Spn MK inh	PMK inhibit
CC(=O)Nc1ccn(-c2ccccc2)n1	1.01	2.0%	1.09	i	11.0	1.0
Cc1oc2c(O)c(O)ccc2c(=O)c1-c1ccccc1	1.04	13.0%	0.98	i	5.0	29.0*
C=C(C)CSc1nc2c(cc1C#N)CCC2	1.04	2.0%	1.15	i	5.0	0.0
Cc1ccc(CS(=O)(=O)CCC(=O)N2CCOCC2)cc1	1	5.0%	1.13	i	0.0	15.0
CCn1c(=O)c(-[n+]2ccccc2)c(O)c2ccccc21	1.04	9.0%	1.09	i	12.0	14.0
O=C(NCc1ccccc1F)C1CCCN(C(=O)NC2CCCCC2)C1 (stereo not given)	1	3.0%	1.08	i	2.0	7.0
c1ccc(CCNc2nc3ccccc3n3nnnc23)cc1	1.05	7.0%	2.58*	i	0.0	13.0
CCNc1cc2oc(=O)c(CN3CCOCC3)c(C)c2cc1C	1.12	7.0%	2.24*	nt	0.0	13.0
CCOC(=O)C1CCCN(Cc2cc(OC)c(O)c(OC)c2)C1 (stereo not given)	1.06	17.0%	1.11	i	50.0*	0.0
O=C(NCC1COc2ccccc2O1)c1c[nH]c2ccc(S(=O)(=O)N3CCOCC3)cc2c1=O (stereo not given)	1.06	2.0%	2.83*	i	2.0	2.0
CCSc1nc2c(c(=O)[nH]1)C(c1ccccn1)C1=C(CC(C)(C)CC1=O)N2 (stereo not given)	1.08	9.0%	2.24*	nt	8.0	9.0
COc1cc(NC(=O)c2cc3ccccc3o2)c(OC)cc1Br	1.1	10.0%	1.83	i	0.0	5.0
CCOCCCn1c(=N)c(C(=O)NCCN2CCOCC2)cc2c(=O)n3cccc(C)c3nc21	1.02	12.0%	5.21*	nt	5.0	18.0
COc1ccc(NC(=O)c2nnn(Cc3ccc(SC)cc3)c2N)c(OC)c1	1.06	29.0%	1.52	+	11.0	0.0
O=C(CSc1ncnc2c1nnn2-c1ccc(F)cc1)N1CCN(c2ccccc2)CC1	1.05	2.0%	1.03	i	6.0	0.0
Cc1nc2cc(NC(=O)N3CC4(C)CC3CC(C)(C)C4)ccc2n1C (stereo not given)	1.01	3.0%	1	i	10.0	1.0
COc1ccc2cc3cc(C(=O)Nc4ccc5c(c4)OCCO5)oc3nc2c1	1.06	7.0%	2.1*	i	0.0	8.0
Cn1nnnc1P(=O)(c1ccccc1)c1ccccc1	1.05	8.0%	1.15	i	10.0	14.0
COc1cccc(NC(=O)Cn2c(SCC(=O)N3CCOCC3)nc3ccccc32)c1	1.02	4.0%	1.09	i	9.0	3.0
O=c1c2ccccc2nc2n1CCC2	1.04	?	1.11	i	86.0*	23.0
COc1ccc(CC(=O)N(Cc2cc3cc(OC)ccc3[nH]c2=O)C(C)C)cc1	1.09	11.0%	2.58*	i	7.0	8.0
N#Cc1c(-c2ccccc2)cc(-c2ccco2)c(C#N)c1N	1.06	4.0%	2.26*	nt	8.0	0.0
O=C1c2oc3ccc(Cl)cc3c(=O)c2C(c2ccccn2)N1CCCN1CCOCC1 (stereo not given)	1.06	2.0%	1.18	i	5.0	0.0
COc1ccc2cc3cc(C(=O)NCC4COc5ccccc5O4)oc3nc2c1 (stereo not given)	1.03	5.0%	5.01*	nt	0.0	10.0
CC(C)c1nc(SCc2c(F)cccc2Cl)c2c(=O)n(C)c(=O)n(C)c2n1	1.05	3.0%	1.07	i	8.0	1.0
SMILES	Abs 340nm	NADH coupling	Autofluor 339	DPM-DC inhibit	Spn MK inh	PMK inhibit
Cc1cc2c(cc1C)NC(c1c(C)n(C)n(-c3ccccc3)c1=O)C1=C(CC(C)(C)CC1=O)N2 (stereo not given)	1.06	6.0%	2.57*	i	7.0	3.0
CCOc1cc(C2Nc3ccccc3C(=O)N2c2ccccc2OC)ccc1O (stereo not given)	1.03	2.0%	2.47*	nt	0.0	5.0
CCN(C(=O)COc1cc(=O)n(C)c2ccccc12)c1cccc(Cl)c1	1	5.0%	1.06	i	7.0	8.0
CC(C)CNC(=O)c1c(N)n(/N=C/c2ccccn2)c2nc3ccccc3nc12	1.03	4.0%	1.08	i	7.0	2.0
Cc1cc(C)c2cc(CN(CCO)C(=O)Nc3ccc(F)cc3)c(=O)[nH]c2c1	1	5.0%	1.16	i	8.0	6.0
CC1CCc2nc(N)c(C#N)c(-c3cccnc3)c2C1 (stereo not given)	1.11	9.0%	1.99	i	8.0	0.0
CCOc1ccccc1C1CC(c2ccc(F)cc2)Nc2nc(N)nn21 (stereo not given)	1.04	5.0%	1.11	i	5.0	9.0
CCOc1ccc(-c2nnc(NC(=O)c3ccc(OCC(C)C)c(OC)c3)o2)cc1	1.04	7.0%	4.93*	nt	0.0	14.0
CCC(C)C(NS(=O)(=O)c1ccc(C)cc1)C(=O)NCCN1CCOCC1 (stereo not given)	1.04	2.0%	1.11	i	5.0	1.0
COc1ccc(-c2cc(C(=O)Nc3cnn(Cc4ccccc4C)c3)no2)cc1OC	1	12.0%	2.4*	i	0.0	23.0
COc1ccc(-c2nc(C#N)c(NCc3ccc(F)cc3)o2)cc1OC	1.06	17.0%	3.92*	nt	13.0	20.0
Cc1ccc(S(=O)(=O)Nc2ccccc2C(N)=O)cc1	1.06	3.0%	3.89*	nt	0.0	6.0
COC(=O)c1ccccc1NC(=O)CN(C)S(=O)(=O)c1cc(C)ccc1OC	1.01	7.0%	1.04	i	10.0	9.0
C=CCn1sc(=N)c(C#N)c1N	1.01	7.0%	1.07	i	0.0	22.0
CC(=NCc1ccco1)c1c(C)[nH]n(-c2nc3ccccc3s2)c1=O	1.06	16.0%	1.2	+	0.0	12.0
CCOC(=O)c1oc2ccccc2c1NC(=O)c1cccc(OC)c1OC	0.99	3.0%	1.16	i	10.0	13.0
Cc1cccn2c(=O)c3cc(C(=O)NCC4CCCO4)n(C)c3nc12 (stereo not given)	1.1	9.0%	5*	nt	7.0	11.0
O=C1c2ccccc2NC(c2ccccc2)N1c1ccc(O)cc1 (stereo not given)	1.06	9.0%	1.59	i	13.0	13.0
N#Cc1nc(-c2ccc(F)cc2)oc1NCc1ccccc1	1.06	1.0%	2.23*	nt	0.0	1.0
COc1ccc(C2=CC(c3ccc(C)cc3)n3nnnc3N2)cc1 (stereo not given)	1.05	3.0%	1.34	i	0.0	10.0
Cn1c(=O)c2c(SCC(=O)NCC3CCCO3)nc(-c3cccs3)nc2n(C)c1=O (stereo not given)	1.21	3.0%	2.2*	nt	3.0	2.0
O=C(Cn1ccc2ccccc2c1=O)NCCC(=O)NC1CCN(Cc2ccccc2)CC1	1.03	3.0%	1.14	i	0.0	17.0
